From PubChem BioAssay AID1159580 (chemical genetic matrix, 2015)
Screen size: about 5,500 compounds; about 2,000 (36%) were called active. Roughly 18% stayed inconclusive and do not appear here. No stated cut-off is given here; in the data, active means normalized growth mostly below about 0.91 (no sharp cut-off); inconclusive means no clear call, values can overlap the other calls; inactive means mostly above about 0.92. Some of the results follow.

Assay: chemical genetic growth profiling, strain panel (AID 1159580);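 further: tested at 20 µM; growth read once vehicle control cultures reached saturation at 30 °C; 1 = growth at the plate median or of vehicle wells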
Settings: S. cerevisiae deletion strains, growth OD
[1] = locus YHR030C, strain SLT2, stronger effect = lower value
[2] = locus YHR079C, strain IRE1, stronger effect = lower value
[3] = locus YJL095W, strain BCK1, stronger effect = lower value
[4] = locus YJR066W, strain TOR1, stronger effect = lower value
[5] = locus YLR113W, strain HOG1, stronger effect = lower value
[6] = locus YNL183C, strain NPR1, stronger effect = lower value
[7] = locus YOR231W, strain MKK1, stronger effect = lower value
[8] = locus YPL256C, strain CLN2, stronger effect = lower value
[9] = locus YAL013W, strain DEP1, stronger effect = lower value
[10] = locus YBR229C, strain ROT2, stronger effect = lower value
[11] = locus YDL101C, strain DUN1, stronger effect = lower value
[12] = locus YDR150W, strain NUM1, stronger effect = lower value
[13] = locus YEL061C, strain CIN8, stronger effect = lower value
[14] = locus YGR078C, strain PAC10, stronger effect = lower value
[15] = locus YHR087W, strain rtc3, stronger effect = lower value
[16] = locus YJR043C, strain POL32, stronger effect = lower value
[17] = locus YJR075W, strain HOC1, stronger effect = lower value
[18] = locus YLR039C, strain RIC1, stronger effect = lower value
[19] = locus YLR058C, strain SHM2 (second series), stronger effect = lower value
[20] = locus YLR085C, strain ARP6, stronger effect = lower value
[21] = locus YLR262C, strain YPT6, stronger effect = lower value
[22] = locus YML094W, strain GIM5, stronger effect = lower value
[23] = locus YMR219W, strain ESC1, stronger effect = lower value
[24] = locus YMR263W, strain SAP30, stronger effect = lower value
[25] = locus YNL153C, strain GIM3, stronger effect = lower value
[26] = locus YNL298W, strain CLA4 (second series), stronger effect = lower value
[27] = locus YNL322C, strain KRE1, stronger effect = lower value
[28] = locus YNR030W, strain Alg12, stronger effect = lower value
[29] = locus YOL006C, strain TOP1, stronger effect = lower value
[30] = locus YPL055C, strain LGE1, stronger effect = lower value
[31] = locus YPL241C, strain CIN2, stronger effect = lower value
[32] = locus YPR135W, strain CTF4, stronger effect = lower value

Measured: normalized growth

COc1ccc(C(C)=O)c(OC)c1
inactive: [1] 0.954 | [2] 0.952 | [3] 0.965 | [4] 0.953 | [5] 0.948 | [6] 0.895 | [7] 0.934 | [8] 0.909

COc1ccc(OC)c(C(=O)c2cc(OC)c(OC)c(OC)c2)c1
inactive: [9] 0.999 | [10] 1.02 | [11] 1 | [12] 1.01 | [13] 1.05 | [14] 1 | [1] 0.93 | [15] 1.06 | locus YJL187C, strain SWE1, stronger effect = lower value 1.01 | [16] 1.02 | [17] 1.03 | locus YKL190W, strain CNB1, stronger effect = lower value 1.03 | [19] 1.01 | [20] 0.999 | [22] 0.982 | [23] 1.01 | [24] 1.01 | [25] 1.01 | [26] 1.01 | [27] 0.995 | [28] 1.01 | [29] 0.973 | [30] 1.01 | [31] 0.986 | [32] 1.06
active: [18] 0.753 | [21] 0.69

COC(=O)c1cc(OC)c(OC)c(OC)c1NS(=O)(=O)c1cc(OC)ccc1OC
inactive: [9] 0.999 | [10] 0.999 | locus YCL061C, strain MRC1, stronger effect = lower value 0.974 | [11] 0.968 | locus YDL134C, strain PPH21, stronger effect = lower value 1.02 | [12] 0.984 | [13] 1.03 | [14] 0.983 | locus YGR229C, strain SMI1, stronger effect = lower value 1.01 | [1] 0.965 | [15] 1.03 | [16] 0.987 | [17] 0.992 | [18] 0.984 | [19] 1.02 | [20] 1.02 | [21] 1.02 | [22] 1.04 | [23] 1 | [24] 1 | locus YNL128W, strain TEP1, stronger effect = lower value 1 | [25] 0.992 | [26] 0.987 | [27] 0.996 | [28] 1.01 | [29] 0.981 | [30] 1.03 | [31] 0.983 | [32] 0.969

COc1ccc(C(C)=O)c(O)c1
inactive: [1] 0.966 | [2] 0.965 | [3] 0.968 | [4] 0.905 | [5] 0.96 | [6] 0.892 | [7] 0.968 | [8] 0.957
